What was measured:
[1] = molecular target: POU1 (OCT1 POU domain) (human, UniProt P14859 260-458); assay: EMSA-SELEX-seq; no BOB1; 20 mM Tris-HCl pH 7.6, 140 mM NaCl, 10% glycerol, 0.5 mM EDTA, 0.05% Triton X-100, 0.1 mg/mL BSA, 0.1 mg/mL poly(dI-dC), 5 mM DTT, room temperature, 20 min; high values mean tight binding; settings: protein: recombinant; dsDNA, one strand shown
How it was run: (§1)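 With or without 28 ng coactivator protein, 30 ng of tagged POU-domain protein was combined with 300 ng of a PCR-amplified double-stranded random 35-nt library in 20 μL Tris–HCl pH 7.6 binding buffer for 20 min at RT. The protein came from E. coli BL21 and had been purified under denaturing conditions and renatured. Four rounds of cutting complex bands from native 6% PAGE, elution and PCR amplification preceded Illumina sequencing. The binding preference figure is the percentage of sequenced 8-mers matching a motif pattern.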

[2] = molecular target: T1, POU2 (OCT2 POU domain) (human, UniProt P09086 175-386); assay: as above; settings: protein: recombinant; dsDNA, one strand shown
T1 sequence: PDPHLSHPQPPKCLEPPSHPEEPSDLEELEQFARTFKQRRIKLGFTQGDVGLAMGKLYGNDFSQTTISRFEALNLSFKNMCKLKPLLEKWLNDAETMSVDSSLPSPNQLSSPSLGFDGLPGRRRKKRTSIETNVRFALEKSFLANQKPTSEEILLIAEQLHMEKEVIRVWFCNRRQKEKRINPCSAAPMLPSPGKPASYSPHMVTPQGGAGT
How it was run: as §1

[3] = molecular target: POU1 (OCT1 POU domain);BOB1 (OBF1, OCA-B) (human;human, UniProt P14859;Q16633 260-458;1-256, |); assay: EMSA-SELEX-seq; with BOB1 (ternary complex band); 20 mM Tris-HCl pH 7.6, 140 mM NaCl, 10% glycerol, 0.5 mM EDTA, 0.05% Triton X-100, 0.1 mg/mL BSA, 0.1 mg/mL poly(dI-dC), 5 mM DTT, room temperature, 20 min; high values mean tight binding; settings: protein: recombinant;recombinant; copies: 1;1; dsDNA, one strand shown
How it was run: as §1

[4] = molecular target: T2, POU2 (OCT2 POU domain);BOB1 (OBF1, OCA-B) (human;human, UniProt P09086;Q16633 175-386;1-256, |); assay: as above; settings: protein: recombinant;recombinant; copies: 1;1; dsDNA, one strand shown
T2 sequence 1: T1 sequence
T2 sequence 2: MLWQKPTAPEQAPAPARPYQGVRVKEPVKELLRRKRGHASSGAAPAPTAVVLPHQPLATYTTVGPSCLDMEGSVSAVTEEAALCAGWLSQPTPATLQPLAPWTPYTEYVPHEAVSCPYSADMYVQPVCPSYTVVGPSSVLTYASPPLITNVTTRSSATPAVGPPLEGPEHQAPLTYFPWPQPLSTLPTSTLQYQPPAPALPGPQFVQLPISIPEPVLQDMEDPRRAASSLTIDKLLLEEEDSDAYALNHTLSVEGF
How it was run: as §1

Chain of POU1 (OCT1 POU domain) (P14859 260-458): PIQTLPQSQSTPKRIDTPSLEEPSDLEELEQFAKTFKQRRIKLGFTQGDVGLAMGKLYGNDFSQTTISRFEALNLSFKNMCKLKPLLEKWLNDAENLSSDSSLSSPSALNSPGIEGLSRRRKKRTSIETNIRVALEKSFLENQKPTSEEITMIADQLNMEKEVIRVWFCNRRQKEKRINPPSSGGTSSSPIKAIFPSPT

In the case of ACAACAAA, the binding signal [1] is reported as 0.0301 % of ANNNNAAN 8-mers, the binding signal [2] is reported as 0.0265 % of ANNNNAAN 8-mers and the binding signal [3] is reported as 0.0371 % of ANNNNAAN 8-mers. The binding signal [4] was 0.0248 % of ANNNNAAN 8-mers.
With ATACGAAC the binding signal [1] was 0.0343 % of ANNNNAAN 8-mers, the binding signal [2] was 0.0345 % of ANNNNAAN 8-mers and the binding signal [3] was 0.032 % of ANNNNAAN 8-mers. The binding signal [4] was 0.0347 % of ANNNNAAN 8-mers.
AGCTAAAA was tested, and the binding signal [1] was 0.0282 % of ANNNNAAN 8-mers, the binding signal [2] was 0.038 % of ANNNNAAN 8-mers and the binding signal [3] was 0.0425 % of ANNNNAAN 8-mers. The binding signal [4] was 0.0338 % of ANNNNAAN 8-mers.
With AGGCAAAT the binding signal [1] was 0.77 % of ANNNNAAN 8-mers, the binding signal [2] was 0.546 % of ANNNNAAN 8-mers and the binding signal [3] was 2.22 % of ANNNNAAN 8-mers. For the same sequence, the binding signal [4] was 2.15 % of ANNNNAAN 8-mers.
For AGCGCAAC, the binding signal [1] was 0.0103 % of ANNNNAAN 8-mers, the binding signal [2] was 0.0104 % of ANNNNAAN 8-mers and the binding signal [3] was 0.0125 % of ANNNNAAN 8-mers. The binding signal [4] was 0.0107 % of ANNNNAAN 8-mers.
AGGACAAT was tested, and the binding signal [1] was 0.042 % of ANNNNAAN 8-mers, the binding signal [2] was 0.0345 % of ANNNNAAN 8-mers and the binding signal [3] was 0.0496 % of ANNNNAAN 8-mers. For the same sequence, the binding signal [4] was 0.0421 % of ANNNNAAN 8-mers.
AGTGCAAT was tested, and the binding signal [1] was 0.0347 % of ANNNNAAN 8-mers, the binding signal [2] was 0.0455 % of ANNNNAAN 8-mers and the binding signal [3] was 0.0367 % of ANNNNAAN 8-mers. For the same sequence, the binding signal [4] was 0.0396 % of ANNNNAAN 8-mers.
In the case of AGGCAAAG, the binding signal [1] is reported as 0.146 % of ANNNNAAN 8-mers, the binding signal [2] is reported as 0.0783 % of ANNNNAAN 8-mers and the binding signal [3] is reported as 0.258 % of ANNNNAAN 8-mers. The binding signal [4] was 0.13 % of ANNNNAAN 8-mers.
With AGAGCAAC the binding signal [1] was 0.0133 % of ANNNNAAN 8-mers, the binding signal [2] was 0.0115 % of ANNNNAAN 8-mers and the binding signal [3] was 0.0137 % of ANNNNAAN 8-mers. For the same sequence, the binding signal [4] was 0.0206 % of ANNNNAAN 8-mers.
In the case of ATTTAAAC, the binding signal [1] is reported as 0.137 % of ANNNNAAN 8-mers, the binding signal [2] is reported as 0.161 % of ANNNNAAN 8-mers and the binding signal [3] is reported as 0.117 % of ANNNNAAN 8-mers. The binding signal [4] was 0.109 % of ANNNNAAN 8-mers.
With ATAAGAAA the binding signal [1] was 0.1 % of ANNNNAAN 8-mers, the binding signal [2] was 0.0955 % of ANNNNAAN 8-mers and the binding signal [3] was 0.118 % of ANNNNAAN 8-mers. The binding signal [4] was 0.0826 % of ANNNNAAN 8-mers.
For ATGGTAAG, the binding signal [1] was 0.0984 % of ANNNNAAN 8-mers, the binding signal [2] was 0.127 % of ANNNNAAN 8-mers and the binding signal [3] was 0.071 % of ANNNNAAN 8-mers. For the same sequence, the binding signal [4] was 0.09 % of ANNNNAAN 8-mers.
ATCAAAAC was tested, and the binding signal [1] was 0.0465 % of ANNNNAAN 8-mers, the binding signal [2] was 0.0443 % of ANNNNAAN 8-mers and the binding signal [3] was 0.0539 % of ANNNNAAN 8-mers. For the same sequence, the binding signal [4] was 0.0347 % of ANNNNAAN 8-mers.
For AAGGCAAT, the binding signal [1] was 0.0519 % of ANNNNAAN 8-mers, the binding signal [2] was 0.0489 % of ANNNNAAN 8-mers and the binding signal [3] was 0.057 % of ANNNNAAN 8-mers. For the same sequence, the binding signal [4] was 0.0495 % of ANNNNAAN 8-mers.
With AGATAAAG the binding signal [1] was 0.0439 % of ANNNNAAN 8-mers, the binding signal [2] was 0.0495 % of ANNNNAAN 8-mers and the binding signal [3] was 0.0359 % of ANNNNAAN 8-mers. The binding signal [4] was 0.0281 % of ANNNNAAN 8-mers.

Source: PMC10812921, “Transcriptional Coactivator BOB1 (OBF1, OCA-B) Modulates the Specificity of DNA Recognition by the POU-Domain Factors OCT1 and OCT2 in a Monomeric Configuration”
